According to PubChem BioAssay AID463173 (ICCB-Longwood Screening Facility, Harvard Medical School, 2010):
Among all 52,000 compounds or so, about 4,300 (8.3%) were called active. Rule as the data show it: active = survival mostly below about 52% (no sharp cut-off); inactive = mostly above about 56%. Shown is part of a subset that was picked to be rich in actives.

These molecules were tested on DeltatarO mutant (assay: S. aureus survival, RN4220 and DeltatarO strains – OD600, teichoic acid synthesis inhibitors, primary screen (AID 463173)). Details: S. aureus RN4220 wild type/DeltatarO growth, OD600, 18 h, stronger effect = lower value, screened at 18.75 µg/mL (by protocol).

SMILES	survival
Cc1ccc(NS(=O)(=O)c2cn(C)c(C)n2)c(Br)c1	69% (inactive)
CCNc1nc(NCC)nc(N(n2cnnc2)S(=O)(=O)c2ccc(C)cc2)n1	1% (active)
Cc1cccc(N2CCN(S(=O)(=O)c3ccc4c(c3)CCCN4C(=O)C3CCC3)CC2C)c1 (stereo not drawn)	77% (inactive)
O=C(O)C1CC(=O)N(CCCN2CCOCC2)C1 (stereo not drawn)	96% (inactive)
COc1ccc(Nc2nc(-c3ccccc3)c3cc(Br)ccc3n2)cc1	23% (active)
O=C(Nc1ccccc1)C(Cc1ccccc1)N1Cc2ccccc2C1=O (stereo not drawn)	77% (inactive)
COc1cc(Cl)c(C)cc1NC(=O)c1cnc(N2CCCCC2)c2ccccc12	115% (inactive)
CCc1cnc2c(c1SCC(=O)NCc1ccc(C)cc1)c(=O)n(C)c(=O)n2C	70% (inactive)
CCOC(=O)c1sc2ccccc2c1S(=O)(=O)Nc1cccc(C(F)(F)F)c1	63% (inactive)
CCOc1ccccc1NC(=O)Cn1c(=O)n(C(C)C)c(=O)c2oc3ccccc3c21	109% (inactive)
COc1ccc(-c2onc(C)c2C)cc1S(=O)(=O)NCc1ccco1	67% (inactive)
Cc1ccc(OCC(=O)Nc2nnc(S(=O)(=O)N3CCCCCC3)s2)cc1	64% (inactive)
O=C(c1ccc2c(Cl)c3c(nc2c1)CCCC3)N1CCN(c2ccc(Cl)cc2)CC1	92% (inactive)
CCc1ccc(NC(=O)CSc2ncc(S(=O)(=O)c3cc(C)ccc3C)c(=O)[nH]2)cc1	59% (inactive)
COC(=O)c1ccccc1NC(=O)CSc1nc2sc3c(c2c(=O)[nH]1)CCCC3	61% (inactive)
N#CCCn1cc(CO)c(-c2ccccc2)n1	95% (inactive)
O=C(NCCc1ccccc1)c1cc(-c2cccc(Cl)c2)on1	76% (inactive)
Cc1cc(C(=O)N2CCN(c3ccccc3)CC2)c2c(C)nn(-c3cccc(F)c3)c2n1	91% (inactive)
CCOC(=O)Nc1ccc(C(=O)OC)cc1	75% (inactive)
Cc1cccc(OCC(=O)Nc2ccc(C(=O)OCc3cc(=O)n4nc(C5CC5)sc4n3)cc2)c1	-2% (active)
COc1ccc(OCCn2c(C3CC(=O)N(c4ccc(F)cc4)C3)nc3ccccc32)cc1 (stereo not drawn)	59% (active)
COc1ccc(N2CCN(C(=O)c3ccc4c(c3)N(Cc3cccc(Cl)c3)C(=O)c3ccccc3S4(=O)=O)CC2)cc1	83% (inactive)
O=C(NCC(c1cccnc1)N1CCc2ccccc21)c1ccccc1Br (stereo not drawn)	56% (inactive)
Cc1ccc(S(=O)(=O)N2CCN(C(=O)c3c(C)nn(-c4ccccc4)c3Cl)CC2)cc1	63% (inactive)

SMILES	survival
O=C1CCSc2ccc(S(=O)(=O)Nc3ccc(Cl)c(C(F)(F)F)c3)cc2N1	72% (inactive)
CC1=C(c2ccc(C)c(C)c2)S(=O)(=O)N(Cc2ccc(C(=O)NCc3ccc(C)cc3)cc2)C1=O	92% (inactive)
COc1ccc(-c2cc(NCc3ccc(F)cc3)n3cnnc3n2)cc1	61% (inactive)
COc1ccc(-c2csc(NC(=O)C(C)C)n2)cc1	84% (inactive)
CC(=O)Nc1ccc(NC(=O)c2ccc3c(c2)CCN3S(=O)(=O)c2ccc(Cl)cc2)cc1	113% (inactive)
COc1ccc(CCNC(=O)Cn2c(=O)c3cccn3c3ccc(F)cc32)cc1OC	72% (inactive)
COC(=O)Cn1c(C2CC(=O)N(c3c(C)cccc3C)C2)nc2ccccc21 (stereo not drawn)	58% (inactive)
O=C(CCc1ccccc1)NCc1ccc2c(c1)CCN2C(=O)c1ccc(Cl)cc1	77% (inactive)
COc1ccc(NC(=O)Nc2nnc(N(C)C3CCCCC3)s2)c(OC)c1	70% (inactive)
CCCOc1ccc(-c2nc(SCC(=O)c3ccc(Cl)cc3)n[nH]2)cc1	187% (inactive)
CCN(c1ccccc1)S(=O)(=O)c1ccc(NC(=O)c2nc(SC)ncc2Cl)cc1	55% (inactive)
Cc1nnc(SCC(=O)O)o1	75% (inactive)
Cc1ccc(NC(=O)CCSCCc2ccccn2)cc1	93% (inactive)
O=C(NCc1nc2ccccc2[nH]1)c1c(F)cccc1F	56% (inactive)
CC(C)CCN1C(=O)c2ccccc2CC1(C)C(=O)NC1CCC(C)CC1 (stereo not drawn)	100% (inactive)
O=C(NCCc1ccccc1)c1ccc2c(c1)nc1n2CCOC1	109% (inactive)
C=CCn1c(C(C)NC(=O)c2ccccc2Cl)n[nH]c1=S (stereo not drawn)	76% (inactive)
Cc1ccc(-c2nc(NC(=O)CSc3cc(C)c4ccccc4n3)ns2)cc1	65% (inactive)
COc1ccccc1NC(=O)CC(C)n1nc(C)cc1C (stereo not drawn)	67% (inactive)
CCOc1cc(C(=O)Nc2ccc(-c3nnc4n3CCCCC4)cc2)cc(OCC)c1OCC	69% (inactive)
O=C1CN(C(=O)COc2ccc(Cl)cc2Cl)C(c2ccc(F)cc2)c2cc(F)ccc2N1 (stereo not drawn)	47% (active)
CCCCc1nc2ccccc2n1CC(=O)N(COCC)c1c(C)cccc1CC	-12% (active)
Cc1ccc(C)c(N2CCN(S(=O)(=O)c3ccc4[nH]c5c(c4c3)CCCCC5)CC2)c1	80% (inactive)
Cc1nc2c(C(=O)NCc3ccccc3Cl)c[nH]n2c(=O)c1Cc1cccc(Cl)c1	-16% (active)

SMILES	survival
Cc1ccc(S(=O)(=O)Cn2nnnc2CN(Cc2ccco2)Cc2cccs2)cc1	61% (inactive)
Cc1ccc(C(=O)COC(=O)CCCC(=O)Nc2cc(C(F)(F)F)ccc2Cl)cc1C	54% (inactive)
CCCN1CCN(CCCNC(=O)c2cc3c(Cl)nc4ccccc4c3s2)CC1	116% (inactive)
Cc1ccc(-c2nn(-c3ccccc3)c3c2cnc2ccccc23)cc1C	68% (inactive)
O=c1n(Cc2cccc(C(F)(F)F)c2)c2ccccc2c2nc(-c3ccccc3)nn12	80% (inactive)
O=C(c1ccccc1)n1nc(-c2ccc(Cl)cc2)nc1NCc1ccco1	23% (active)
COc1ccc(NC(=O)c2cc3c(=O)n(Cc4cccs4)ccc3nc2C)cc1	75% (inactive)
CCCCSc1nc2sc3c(c2c(=O)n1-c1ccccc1C)CC(C)(C)OC3	48% (inactive)
CCOc1ccc(-c2cn3c(n2)sc2cc(C(=O)NCCc4ccc(OC)c(OC)c4)ccc23)cc1	49% (active)
COc1cc(C(=O)NCc2nc(-c3ccc(Cl)cc3)no2)cc(OC)c1OC	59% (inactive)
COc1ccc(-c2cc(C(F)(F)F)nc(NCCc3ccccc3)n2)cc1	1% (active)
O=C(CCn1cnc2onc(-c3ccc(F)cc3)c2c1=O)N1CCN(c2ccccc2)CC1	60% (inactive)
CCN(CC)S(=O)(=O)c1ccc2c(c1)N(CC(=O)Nc1cccc(C(C)=O)c1)C(=O)CO2	84% (inactive)
CCCCN1CC(c2nc3ccccc3n2CCCCOc2c(C)cccc2C)CC1=O (stereo not drawn)	46% (active)
COC(=O)c1cccc(Nc2c(-c3ccc(OC)cc3)nc3nc[nH]n23)c1	64% (inactive)
O=C(CN1CCC(NC(=O)Nc2ccccc2-c2ccccc2)CC1)NCc1ccco1	78% (inactive)
CCC1CN(C(=O)N2CCC(C(=O)NCc3ccc(C)o3)CC2)c2ccccc2O1 (stereo not drawn)	87% (inactive)
COc1ccc(Cn2nnc3c(=O)[nH]c(C4CCCN(C(=O)c5ccccc5Cl)C4)nc32)cc1OC (stereo not drawn)	80% (inactive)
COCCNC(=O)CCn1c(=O)[nH]c2cc(OC)c(OC)cc2c1=O	90% (inactive)
O=C(Nc1ccccc1C(F)(F)F)c1cc(-c2ccc3c(c2)OCCO3)on1	117% (inactive)
O=C(Nc1cc(-c2ccccc2)sc1C(=O)O)c1cccc(F)c1	38% (active)
COC(=O)c1c(NC(=O)c2cc(=O)c3ccc(C)c(C)c3o2)sc2c1CCCC2	84% (inactive)
O=C(c1ccc(F)cc1)N1CCC(c2nc3ccccc3o2)CC1	83% (inactive)
CCCCNC(=O)C1(NC(=O)Nc2ccccc2)CCCCC1	74% (inactive)

SMILES	survival
Cc1cc(C)cc(NC(=O)CSc2nncn3c2cc2occc23)c1	46% (active)
COc1ccccc1N1CCN(c2ncnc3c2cnn3-c2cccc(Cl)c2)CC1	-2% (active)
CC(=O)Nc1ccc2nc(NC(=O)c3cc4ccccc4o3)sc2c1	102% (inactive)
Cc1cccc(-c2nnc(N(C(=O)C3CCC3)C(C)C)s2)c1	113% (inactive)
CCCCOc1cccc(C(=O)N(Cc2ccc(Cl)cc2)C2CCS(=O)(=O)C2)c1 (stereo not drawn)	54% (inactive)
COc1ccc(C)cc1NC(=O)c1ccc2c(SCC(=O)O)c3c(nc2c1)CCCC3	77% (inactive)
CCCCNC(=O)CSc1nc2cc3c(cc2c(=O)n1CCCC(=O)NCCc1ccc(OC)c(OC)c1)OCO3	109% (inactive)
CCOC(=O)C1CCN(C(=O)c2c(C)nn(-c3ccc(F)cc3)c2-n2cccc2)CC1	66% (inactive)
Cc1ccc2c(=O)cc(C(=O)Nc3c(C(=O)Nc4cccc(Cl)c4)oc4ccccc34)oc2c1	36% (active)
COc1cccc(C(=O)Nc2nc(-c3nnn(-c4cc(C)ccc4C)c3C)ns2)c1	88% (inactive)
COc1cc(C(=O)Nc2sc(C(=O)N3CCOCC3)c(C)c2C#N)cc(OC)c1OC	84% (inactive)
Cn1c(=O)[nH]c(=O)c2c1nc(N1CCOCC1)n2Cc1ccccc1	167% (inactive)
O=C1c2cccc3cccc(c23)N1c1ccccc1	77% (inactive)
CCC1CN(C(=O)N2CCC(C(=O)N3CCN(c4ccccc4F)CC3)CC2)c2ccccc2O1 (stereo not drawn)	97% (inactive)
Clc1ccc(CSc2nc3ncccc3[nH]2)cc1	71% (inactive)
CCS(=O)(=O)N1CCc2cc(C(=O)NCc3ccccc3)ccc21	68% (inactive)
Cc1ccc2nc(-c3cccc(Cl)c3)c(Nc3ccc4c(c3)OCO4)n2c1	75% (inactive)
COc1cccc(/C=C/C(=O)Nc2ccc3nc(N4CCN(C)CC4)cc(C)c3c2)c1OC	79% (inactive)
Clc1cccc(-n2ncc3c(N4CCN(Cc5ccccc5)CC4)ncnc32)c1	25% (active)
Cc1ccc(-c2nc3ncccc3o2)cc1NC(=O)COc1ccc(C(C)C)cc1	6% (active)
c1ccc(-c2cnnn2-c2ccccc2)cc1	87% (inactive)
